# High-throughput results: PubChem BioAssay, National Center for Advancing Translational Sciences (NCATS)
# The list is not random: actives were taken first. Their share in the collection is about 2.7%.
# 12-LOX inh: blocks human arachidonate 12S-lipoxygenase. P18054. purified 12hLO, xylenol orange hydroperoxide absorbance. Potency, µM (series often up to 108 µM), without a hit: top-dose activity change, negative = inhibition, usual class: inhibitors. 1.1% of 580,000 active; also: % is scaled to controls: 0 for no effect and ±100 for the full control effect
# Target sequence (P18054 whole entry, looked up): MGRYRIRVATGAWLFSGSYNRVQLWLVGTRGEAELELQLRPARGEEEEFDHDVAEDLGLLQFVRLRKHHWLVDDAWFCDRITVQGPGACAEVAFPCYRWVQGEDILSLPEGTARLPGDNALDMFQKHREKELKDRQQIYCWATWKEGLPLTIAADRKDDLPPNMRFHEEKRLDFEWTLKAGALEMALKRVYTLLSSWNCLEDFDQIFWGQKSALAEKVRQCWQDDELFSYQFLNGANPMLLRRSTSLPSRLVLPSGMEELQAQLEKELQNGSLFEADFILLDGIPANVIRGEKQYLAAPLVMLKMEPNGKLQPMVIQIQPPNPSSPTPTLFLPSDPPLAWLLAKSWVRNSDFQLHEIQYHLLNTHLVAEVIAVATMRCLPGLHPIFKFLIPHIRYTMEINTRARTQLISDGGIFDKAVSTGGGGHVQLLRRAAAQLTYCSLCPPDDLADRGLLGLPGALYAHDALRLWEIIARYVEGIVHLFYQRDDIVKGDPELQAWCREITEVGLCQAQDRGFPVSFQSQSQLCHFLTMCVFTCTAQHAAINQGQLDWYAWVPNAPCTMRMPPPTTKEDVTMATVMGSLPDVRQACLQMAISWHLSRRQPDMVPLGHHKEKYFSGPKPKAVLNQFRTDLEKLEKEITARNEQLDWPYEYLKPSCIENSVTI
#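 Purified human 12hLO at 150 nM in 25 mM Hepes, 0.01% Triton X-100, pH 7.0, preincubated 15 min at room temperature with compound. Reaction started with 40 uM arachidonic acid, 30 min at room temperature. Hydroperoxide measured by Fe-xylenol orange, 573/405 nm absorbance ratio.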
# HepG2 viability: counter-screen for TGF-b inhibitors: cytotoxicity in HepG2 cells; AID 588856; HepG2 CAGA-GFP viability, ATP luminescence, 18 h; Potency, µM (doses to about 46.1 µM), without a hit: at the highest dose activity change, negative = cytotoxicity, usual class: cytotoxic; 0.76% of 410,000 active
#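 CellTiter-Glo luminescence gave cytotoxicity after 18 hours at 37 degrees C. The cells were HepG2 CAGA-GFP in 1% FBS DMEM, stimulated with 500 pg/mL TGF-beta after compound addition. %Activity was normalised to no-cell wells (complete cell-killing) and DMSO (no toxicity), and curves were fitted and classified.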
# S2 tox: cell viability loss in ATXN counter-screen | S2 cells (HEK-293 line with an ATXN2-luciferase reporter) viability, CellTiter-Fluor protease fluorescence, 24 h | Potency, µM (series often up to 56.7 µM), hits mostly cytotoxic | 0.49% of 400,000 active | AID 651635; also: nearly all actives have a fitted effect of over 40% in size
# TGFb inhibitor: blocks TGF-b signaling. 1.2% of 410,000 active. Potency, µM (titrated, usually from 46.1 µM), without a hit: at the top dose activity, negative = inhibition, usual class: inhibitors. HepG2 CAGA-GFP TGF-b/SMAD3 reporter, GFP fluorescence, 18 h; TGF-beta stimulated, 500 pg/mL final; also: % is scaled to controls: 0 for no effect and ±100 for the full control effect; nearly all actives have a fitted effect of over 65% in size
#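 First, reporter cells (HEPG2 CAGA-GFP) rested 2 h at 37 degrees C. Next, compounds were pinned in and TGF-beta added to 500 pg/mL final. After 18 h, GFP was imaged per cell and summed per well.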
# ATXN2 expr inh: reduces ATXN2 reporter expression in HEK-293 cells | HEK-293 ATXN2-luciferase reporter, luminescence, 24 h | Potency, µM (doses to about 57 µM), inactives show at the highest dose activity change, negative = inhibition, most hits filed as inhibitors | AID 1745845 | 0.72% of 360,000 active; also: % is scaled to controls: 0 for no effect and ±100 for the full control effect; nearly all actives have a fitted effect of over 55% in size
#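 ATXN2-luciferase reporter cells (luciferase flanked by upstream and downstream ATXN2 gene portions) were treated 24 h at 37 °C with compounds at up to 57 uM. SteadyGlo luminescence gave expression; GF-AFC fluorescence gave viability.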
# * = called active by the depositor; i = inactive; ? = inconclusive; / = no result given; ! = a repeat was not active; [ ] = remark or other dose. Calls follow the shape of the dose curve; as a rule, active = well fitted curve in the direction sought with a large enough effect; inconclusive = small, poorly fitted or top-dose-only effect, or another doubt; inactive = no such curve, though single readings can be large; an effect the other way counts as inactive or inconclusive. Potency is read from the fitted curve at half-maximal effect.
SMILES,12-LOX inh,HepG2 viability,S2 tox,TGFb inhibitor,ATXN2 expr inh
CCCCCn1c(=N)n(CC(O)COc2ccccc2OC)c2ccccc21 (stereo not given),-8%,-84%,28µM*,11µM*,28µM*!
O=C(O)c1ccc(-c2ccc(Cl)cc2Cl)o1,?,-3%,i,29%,11%
CC(=O)Nc1cc(NC(C)=O)cc(-c2nc3ccccc3[nH]2)c1,184%,13µM*!,32µM*!,7.1µM*!,?
Nc1ncn(C(=S)Nc2ccccc2)n1,?,-47%,?,8.9µM*,?
CCNC(=O)c1c(NC(=O)c2nc(S(=O)(=O)CC)ncc2Cl)sc2c1CCCC2,0%,4µM*,/,1.4µM*,/
COc1cc(OC)c(NC(=O)NCCn2c(C(F)(F)F)nc3ccccc32)cc1Cl,7%,/,/,/,/
COC(=O)C1=C(C)N(Cc2ccccc2)C(=NCCc2cccnc2)N[C@H]1c1ccc(Br)cc1,/,16µM*,?,?,32µM*
O=C1C(n2ccc3ccccc32)c2ccccc2N1Cc1ccc(C(F)(F)F)cc1 (stereo not given),32µM*,/,/,/,/
N#Cc1ccccc1OCc1ccc(-c2ccccc2C#N)cc1,-22%,/,/,/,/
CN(Cc1ccccc1F)S(=O)(=O)c1cccc2nsnc12,-3%,/,/,/,/
COCCn1c(=O)sc2ccccc2c1=O,5%,5%,i,-2%,-6%
O=C(c1ccc2[nH]ccc2c1)N1CCN(c2cc(-c3ccccc3)[nH]n2)CC1,3%,/,/,/,/
CCc1nc(C)c(C(=O)N2CCC(c3[nH]ncc3-c3ccccc3C)CC2)o1,81%,/,/,/,/
CCNC(=S)Nc1ccc(N(c2ccccc2)C(C)C)cc1,4%,-11%,i,?,-21%
COc1ccc(-c2nc3cnccn3c2Nc2ccc(C)cc2)cc1,10%[57.4 µM],-2%,?,?,-26%
COc1ccc(C(NC(=O)CC(C)(C)C)c2ccccc2)cc1 (stereo not given),36%,/,/,/,/
CCSc1nnc(NC(=O)c2nc(S(=O)(=O)Cc3ccc(F)cc3)ncc2Cl)s1,-6%,-46%,?,?,?
COc1cccc(C2CC(c3cccc(NS(C)(=O)=O)c3)=NN2C(=O)c2ccccc2)c1OC (stereo not given),-26%,-9%,?,?,-6%
NC(=S)N/N=C/c1ccccc1OC(=O)/C=C/c1ccccc1,5.6µM*,4µM*,?,7.1µM*,1.8µM*
CC(=O)N(C1CC(C)C(C#N)(C#N)C1(C#N)C#N)N(C)C (stereo not given),-2%,-38%,30µM*,?,?
Cc1cc2c(cc1C)CSC(c1ccccc1O)SC2,?,-105%,?,16µM*,-23%
O=C(CSc1nc2ccccc2c(=O)n1-c1ccc(F)cc1F)NC(=O)NC1CCCC1,-1%,/,/,/,/
O=C1NC(Cc2ccccc2)c2nc3ccc(Cl)cc3c(=O)n2-c2cc3ccccc3cc21 (stereo not given),?,1%,?,0%,-3%
CCOc1ccc(-c2n[nH]c3c2C(c2cccs2)N(c2ccc(Br)cc2)C3=O)cc1 (stereo not given),-18%,-61%,/,6.3µM*,/
COc1cccc(/C=N/n2c(C3CCCCC3)n[nH]c2=S)c1O,20µM*,-31%,i,-28%,-21%
SMILES,12-LOX inh,HepG2 viability,S2 tox,TGFb inhibitor,ATXN2 expr inh
Cc1ccc(Nc2nc(-c3c(C)nc4sccn34)cs2)cc1,7.1µM*,/,/,/,/
O=C(NCc1ccccc1)NCC12CC3CC(CC(C3)C1)C2,0%,-4%,i,-4%,0%
CC(C)(C)c1cc(NCc2ccccn2)n2ncc(-c3ccccc3)c2n1,5%,-32%,i,14µM*,-34%
CCOc1cc(/C=C2\SC(=N)N(c3nccs3)C2=O)ccc1OCCN1CCOCC1,-11%,-24%,?,0%,22µM*
Cc1cccnc1NC(=S)Nc1ccc(Cl)c(Cl)c1,8.9µM*,-10%,i,-15%,/
N#CC1=C(N)Oc2cc(O)ccc2C1c1ccccc1 (stereo not given),4.5µM*!,-9%,i,27%,-7%
CCOc1ccccc1N(C)C(=O)c1cc2c(=O)n(CC)c3ccccc3c2s1,-40%,11µM*,/,?,/
CCCCCCCN(c1ccccc1)C1C[C@H]2CCCC(=O)N3CC[C@@H](C1)[C@@H]23 (stereo not given in full),-2%,-61%,/,14µM*,/
Oc1ccc(Br)cc1C1C=C(c2ccc3c(c2)OCO3)NC(c2ccc(Br)cc2)N1 (stereo not given),/,-57%,/,?,/
CC(C)=CCC1=C(OCC(=O)O)C(=O)c2ccccc2C1=O,-30%,11µM*,?,14µM*,/
COc1ccccc1NC(=O)/C=C/c1ccc2ccccc2n1,-4%,/,/,/,/
CSC1(SC2=NCCN2)SC2(NCCN2)S1,?,-15%,?,13µM*,?
COc1ccc(-c2coc(CCC(=O)N3CCN(c4cc(C)ccc4C)CC3)n2)cc1,20µM*,-4%,i,?,-9%
C/C(=N\NC(=O)c1ccc(C)s1)c1ccncc1,3%,/,/,/,/
CC(Sc1nc2ccccc2o1)C(=O)N1CCCC1 (stereo not given),0%,/,/,/,/
CCOc1cc(/C=C2\CN(C)C/C(=C\c3ccc(O)c(OCC)c3)C2=O)ccc1O,?,-55%,/,?,3.2µM*
O=C(Nc1cnc(N2CCC(N3CCCCC3)CC2)c(C(=O)O)c1)c1ccc(Br)cc1,40µM*,0%,i,2%,4%
CCN(CC)S(=O)(=O)c1cc([N+](=O)[O-])ccc1N/N=C(/C)c1cccs1,30%,/,/,/,/
CCCCn1c(=O)n(CC(=O)Nc2c(C)cccc2C)c(=O)c2c1ncn2CCC(C)C,5%,/,/,/,/
O=c1c2ccccc2sn1-c1cccc(Cl)c1,?,-65%,25µM*,?,-25%
O=C(Nc1ccc(F)c(F)c1)c1cc(S(=O)(=O)NC2CCCCCC2)ccc1F,?,-97%,/,?,/
Cc1sc(NC(=O)c2ccc(C(C)C)cc2)c(C#N)c1C,2%,/,/,/,/
CSc1ccccc1NC(=O)CC1CC2CCC1C2 (stereo not given),-28%,/,/,/,/
COc1ccc(Cl)cc1NC(=S)NCCC(c1ccccc1)c1ccccc1,32µM*,-34%,i,?,-19%
Cc1cc(-c2ccc(N3CCOCC3)cc2)nc2ccccc12,?,-13%,i,6%,76%
O=C(Cn1sc2ccccc2c1=O)Nc1ccc(Cl)cc1,-106%,-57%,?,11µM*,-20%
CCCCc1oc2ccccc2c1C(=O)c1cc(I)c(N(CC)CCOCC)c(I)c1,/,-69%,/,?,/
CCN1C(=O)c2ccccc2Sc2ccc(NC(=O)Nc3cc(C)cc(C)c3)cc21,?,-30%,/,6.3µM*,/
CC/C(=N\NC(=O)OC)c1ccc(OC(F)F)cc1,2%,10µM*,i,3%,-20%
